GDH-TPI inh = counter-screen for M. tuberculosis FBA inhibitors: GDH-TPI coupled enzymes | GDH-TPI coupled enzyme counterscreen, NADH absorbance | 360,000 tested, 1.2% active | inhibition, % at 4.8 µM; in the data active = inhibition above about 30%;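 note: 0% = DMSO wells and 100% = wells lacking the enzyme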
Rv3671c protease = Rv3671c (M. tuberculosis) protease inhibition; 320,000 tested, 0.048% active; inhibition, % at 5.96 µM; in the data active = inhibition above about 38%;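 note: extracellular domain of Rv3671c used as enzyme; 0% = enzyme with DMSO and 100% = no enzyme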
Mtb FBA inh = Mtb fructose-bisphosphate aldolase inhibition; P9WQA3; purified M. tuberculosis FBA, fluorescence read-out; inhibition, % at 1 µM; 360,000 tested, 2.3% active; AID 588726; in the data active = inhibition above about 27%;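 note: 0% = vehicle and 100% = reference inhibitor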
Target sequence (P9WQA3 whole entry, looked up): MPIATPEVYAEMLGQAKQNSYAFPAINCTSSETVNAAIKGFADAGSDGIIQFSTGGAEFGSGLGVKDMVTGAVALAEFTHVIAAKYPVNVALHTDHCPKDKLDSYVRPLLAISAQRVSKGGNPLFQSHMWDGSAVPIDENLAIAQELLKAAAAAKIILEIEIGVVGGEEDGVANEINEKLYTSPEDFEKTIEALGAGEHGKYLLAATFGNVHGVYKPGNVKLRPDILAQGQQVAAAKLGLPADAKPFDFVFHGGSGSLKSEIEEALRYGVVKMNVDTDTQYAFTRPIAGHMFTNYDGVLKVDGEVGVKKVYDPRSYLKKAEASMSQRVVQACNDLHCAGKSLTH
UGM FP inh = Mtb UDP-galactopyranose mutase inhibition; inhibition, % at 10 µM; purified UGM, fluorescence polarization probe displacement; P9WIQ1; 320,000 tested, 0.06% active; in the data active = inhibition above about 10%, passing the limit was not always enough; inconclusive = no clear call, values can overlap the other calls
Mtb betalactam = beta-lactam sensitization of Mtb H37Rv; M. tuberculosis H37Rv growth with meropenem, percent inhibition; 330,000 tested, 0.27% active; inhibition, % at 25 µM; call rule not given here;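 note: growth measured after seven days incubation then overnight dye step; 0% = bacteria only wells and 100% = bacteria with antibiotic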
FadD28 FP inh = M. tuberculosis FadD28 bisubstrate binding inhibition; 360,000 tested, 0.22% active; inhibition, % at 12.5 µM; FadD28 bisubstrate probe binding, fluorescence polarization; AID 588549; in the data active = inhibition above about 8.5%, passing the limit was not always enough; inconclusive = no clear call, values can overlap the other calls
* = called active by the depositor; ? = inconclusive; nt = no result shown; + = active, no number. Compounds with a hit are over-represented: about 3.7% of the library has one in this group of screens.

SMILES	GDH-TPI inh	Rv3671c protease	Mtb FBA inh	UGM FP inh	Mtb betalactam	FadD28 FP inh
CCN1CCc2c(sc(NC(=O)Nc3ccc(Cl)c(Cl)c3)c2C(N)=O)C1	-3.0	9.7	-7.2	-1.8	8.3	-2.3
CCOC(=O)C(=CNc1ccc(S(N)(=O)=O)cc1)C(=O)OCC	40.5*	-0.6	-0.8	1.2	2.0	-4.0
CCOC(=O)N1CCN(C(=O)CCSc2ccccc2)CC1	-2.4	7.4	123.4*	0.3	-4.5	-1.0
COC(=O)C[C@@H]1C[C@H]2c3cc(N(C)C)ccc3O[C@H]2[C@H](CO)O1	-11.8	nt	-2.5	nt	nt	-5.1
COc1ccc(-c2oc3cc(O)c(OC)c(O)c3c(=O)c2OC)cc1O	21.6	nt	-3.3	nt	nt	2.1
COc1ccc(NC(=O)C2(C)Cc3c(-c4ccc(C(N)=O)cc4)ccnc3O2)cn1 (stereo not drawn)	-2.6	nt	-0.2	nt	nt	-2.9
CNC(=O)C[C@H]1C(=O)N(c2ccc(OC)cc2)C[C@@H]1CSC	-12.4	nt	0.4	nt	nt	-1.8
COc1ccc2c(c1)c1nc3ccccc3nc1n2CC(=O)OC(C)C	9.8	3.2	-0.4	18.7*	7.1	-2.9
COC(=O)c1[nH]c2cc(OC)c(OC)cc2c1NC(=O)c1cccc(OC)c1	31.8*	-2.2	-2.1	-2.6	19.6	2.0
O=C(Nc1nc2cc3c(cc2s1)OCCO3)c1cccs1	37.7*	-22.9	3.8	-0.2	-0.9	0.4
COc1cc(/C=C(/C#N)C(=O)c2c(C)[nH]c3ccccc23)ccc1OCC#N	37.7*	-2.4	2.6	-2.1	0.6	-2.2
CCOC(=O)c1c(-c2ccccc2)oc2ccc(OCC(=O)O)cc12	-1.3	-8.2	161.2*	1.5	-12.1	-5.7
COC(=O)CCC(=O)c1ccc(OC)c(Cl)c1	nt	-4.7	nt	2.7	-2.7	nt
CC(C1CC2CCC1C2)n1c(COc2ccccc2F)nnc1SCC(N)=O (stereo not drawn)	-5.3	-0.3	+	-2.8	-2.0	1.3
COc1ccc(-c2ccc(C#N)c(SCC(=O)NCc3ccco3)n2)cc1OC	46.2*	-9.1	+	2.0	-3.8	-1.6
Cc1cc2c(cc1C)NC(c1cccnc1)C1=C(CC(C)(C)CC1=O)N2 (stereo not drawn)	32.9*	-6.2	-2.4	0.4	-6.1	-1.4
CCCCNC(=O)c1sc(=S)n2c1[nH]c(=O)c1ccc(C(=O)NCCc3ccc(OC)c(OC)c3)cc12	9.6	-6.4	2.5	4.2	58.9	0.2
Cc1csc2ncc(C(=O)N3CCc4ccccc43)c(=O)n12	51.9*	-2.8	4.8	-2.2	-2.4	1.0
Cc1ccc(C(=O)Nc2cc(=O)n(C)c(=O)n2C)o1	32.5*	-2.4	-3.2	-0.7	-18.7	-1.2
Oc1ccc(/C=N/N=C/c2ccc(O)c(O)c2)cc1O	43.1*	-9.8	0.1	4.9	2.8	2.7
O=C1CCC/C(=N/NC(=O)c2sc3ccccc3c2Cl)C1	54.7*	-7.4	1.0	0.2	21.9	0.5
CCCCN1C(=O)C(CC(=O)NCCCN(C)C)CC(C(=O)N(C)C)=C1C (stereo not drawn)	3.8	nt	0.5	nt	nt	-1.3
Cc1c(C(=O)/C=C/N(C)C)nnn1-c1ccc(Cl)c(Cl)c1	42.4*	-5.4	-2.5	-1.4	5.8	4.3
CC1CCC2(CC1)NC(=O)N(CC(=O)Nc1cccc(S(=O)(=O)N(C)c3ccccc3)c1)C2=O (stereo not drawn)	3.5	nt	1.1	nt	nt	0.3
COc1ccc(CN2C(=O)NC(=O)/C(=C/c3ccc([N+](=O)[O-])s3)C2=O)cc1	31.0*	-9.4	-6.1	-1.5	98.7	33.4*
SMILES	GDH-TPI inh	Rv3671c protease	Mtb FBA inh	UGM FP inh	Mtb betalactam	FadD28 FP inh
Cc1c(C(=O)NNC(=O)c2csc(N3CCOCC3)n2)oc2ccc(Br)cc12	4.9	nt	5.3	nt	nt	0.5
CCCCN1C(=O)C(CC(=O)NCC2CCCCC2)CC(C(=O)N(CC)CC)=C1C (stereo not drawn)	8.5	nt	0.8	nt	nt	-0.2
COC(=O)c1cnn(-c2ccc(F)cc2F)c1/C=N/NC(=S)NC(C)(C)C	36.0*	-14.0	-0.6	5.0	-2.3	-0.7
O=C(CSc1n[nH]c(=O)[nH]c1=O)N/N=C/C=C/c1ccccc1	43.0*	0.9	-1.0	0.0	-2.9	0.1
CC(C)Nc1oc(-c2cccc3ccccc23)nc1C#N	22.2	9.2	+	0.4	0.6	3.9
CC(=O)c1ccc(N2CCN(C(=O)CCCn3c(=O)[nH]c4ccc(Br)cc4c3=O)CC2)cc1	31.8*	1.9	-1.7	4.4	23.6	-4.0
Nc1nc(NCCO)nc(NCC2CCCO2)c1[N+](=O)[O-] (stereo not drawn)	37.4*	-12.4	-1.0	-0.4	1.6	-2.1
CCN(CC(=O)Nc1ccccc1C(F)(F)F)C(=O)/C=C/c1ccc(Cl)c([N+](=O)[O-])c1	5.2	-4.2	-2.0	0.0	-2.8	-0.4
CCOc1ccc(C(=O)Nc2nnc(SCC(=O)NCC3CCCO3)s2)cc1 (stereo not drawn)	38.1*	-6.4	0.6	0.6	3.2	-0.1
O=C1NC(=NCc2ccccc2)NC1(c1ccccc1)c1ccccc1	9.9	nt	1.2	nt	nt	0.8
COc1cccc(C#Cc2cnc3c(c2)C(=O)N([C@@H](C)CO)C[C@H](C)[C@H](CN(C)C(=O)C2CCC2)O3)c1	1.0	nt	11.4	nt	nt	-0.7
CCCCCCCCCCCCCCCC[n+]1ccc(C(N)=O)cc1	9.4	4.0	1.6	1.7	71.8	22.5*
O=C(CSc1n[nH]c(=O)[nH]c1=O)N/N=C/C=C\c1ccccc1	12.7	7.6	-3.8	0.6	2.1	1.1
COC(=O)c1ccc(Cn2c(C)c(C(=O)NCc3ccco3)sc2=O)o1	15.0	nt	2.7	nt	nt	0.3
CCCC(=O)N1CCCC1(C)C(=O)NCc1ccc(SC)cc1 (stereo not drawn)	8.9	nt	-0.9	nt	nt	-1.5
COc1cc2c(cc1/C=C/C(=O)O)OC(C)C2 (stereo not drawn)	4.1	-3.6	+	2.6	12.8	-2.6
CCOc1cc(C2Nc3ccccc3NC3=C2C(=O)CC(C)(C)C3)ccc1O (stereo not drawn)	6.5	-5.2	2.8	-2.4	4.3	1.5
CC1(OC(=O)c2cnc3ccccc3n2)C(=O)C=C2C=C(C3CC3)OC=C2C1=O (stereo not drawn)	nt	38.5*	nt	4.7	0.8	nt
CCOc1cc(C(=O)N2CCN(c3ccccc3)CC2)cc(OCC)c1OCC	-1.9	-2.5	2.0	-0.8	95.4	-1.5
COc1ccc(C=C2C(=O)OC(C)(C)OC2=O)cc1OC	8.0	4.5	4.8	2.7	3.0	-1.4
O=c1/c(=C\c2cc([N+](=O)[O-])cc([N+](=O)[O-])c2O)sc2nc3ccccc3n12	11.9	0.3	-13.5	2.7	15.4	22.9*
C[C@@H]1CN([C@@H](C)CO)C(=O)CCCn2nncc2CO[C@H]1CN(C)S(=O)(=O)c1ccc(C#N)cc1	-6.2	nt	0.3	nt	nt	1.3
CN(C)c1ccc(CNC(=O)C2(C)Cc3c(-c4ccc5c(c4)OCO5)ccnc3O2)cc1 (stereo not drawn)	10.1	nt	6.3	nt	nt	0.4
Cc1ccc(Cc2c(C(C)(C)C)nc3ccc(Br)cn23)cc1	nt	nt	4.0	nt	nt	-0.8

Compound activity deposited in PubChem by several laboratories.
